Screening data: PubChem, National Center for Advancing Translational Sciences (NCATS)
aSyn yeast inh: qHTS of alpha-syn Inhibitors; Yeast expressing alpha-synuclein, growth rescue, BacTiter-Glo, 24 h; Potency, µM (titrated, usually from 46.1 µM), without a hit: at the top dose growth rescue (activation), usual class: activators; actives 0.14% (n = 370,000); AID 652106, 2013; also: % of control where 0% means no effect; nearly all actives have a fitted effect of over 65% in size
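Galactose-induced alpha-syn yeast (OD600=0.02, raffinose-pregrown) + pinned cpd, 24 hr, 30 deg C; growth by BacTiter-Glo luminescence. Growth restoration scores as activation.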
ERG Ets-DNA blk: qHTS for Small Molecule Inhibitors of the ERG Ets/DNA interaction | Transcriptional regulator ERG (Homo sapiens), P11308 | fluorescence polarization, His-ERG Ets domain / labelled DNA | Potency, µM (titrated, usually from 76.9 µM), for the others: at the top dose FP activity, negative = inhibition, usual class: inhibitors | actives 0.028% (n = 370,000); active = well fitted inhibition curve with a large enough effect in the polarisation, with a control signal flat; inconclusive = small, poorly fitted or top-dose-only effect, or effect the other way, or a change in a side signal; inactive = no such curve, though single readings can be large or run the other way; the % refers to the polarisation;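 also: polarization taken with two DNA probes labelled with fluorescein and Texas red; % of control where 0% means no effect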
Target sequence (P11308 whole entry, looked up, the tested form may be a part): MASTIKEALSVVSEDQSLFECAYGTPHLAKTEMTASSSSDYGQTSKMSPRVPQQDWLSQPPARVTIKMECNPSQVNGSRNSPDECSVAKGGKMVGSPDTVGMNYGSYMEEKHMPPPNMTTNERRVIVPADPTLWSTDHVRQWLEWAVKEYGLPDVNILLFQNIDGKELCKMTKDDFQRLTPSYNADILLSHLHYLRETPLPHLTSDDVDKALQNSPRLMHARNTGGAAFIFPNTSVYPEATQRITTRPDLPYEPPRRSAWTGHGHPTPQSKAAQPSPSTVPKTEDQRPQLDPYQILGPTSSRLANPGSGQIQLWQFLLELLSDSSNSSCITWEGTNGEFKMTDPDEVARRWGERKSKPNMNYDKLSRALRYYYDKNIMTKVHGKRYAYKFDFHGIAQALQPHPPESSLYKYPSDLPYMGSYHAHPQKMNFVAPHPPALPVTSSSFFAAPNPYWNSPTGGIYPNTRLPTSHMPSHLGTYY
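His-tagged ERG Ets domain (1 uM in the protein solution; 300mM KCl, 50mM Tris-HCl, 1mM EDTA, 1mM DTT, pH 7.5) received compound, then a probe mix of 5 nM fluorescein-DNA and 100nM Texas-615-DNA. Fluorescence polarization was read for both dyes.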
Mito fusion yeast: qHTS Assay for Small Molecule Inhibitors of Mitochondrial Division or Activators of Mitochondrial Fusion. S. cerevisiae fusion-defective mutant growth rescue, CellTiterGlo 48 h. Potency, µM (series often up to 46.1 µM), without a hit: top-dose growth rescue (activation), actives largely listed as activators. actives 0.23% (n = 320,000); also: % of control where 0% means no effect; nearly all actives have a fitted effect of over 45% in size
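S. cerevisiae fusion-defective temperature-sensitive mutants (e.g. fzo1-1, mgm1-5) grown 48 h at 37C in YPEG (ethanol/glycerol non-fermentable) medium with 23 nl compound per well; growth rescue read as CellTiterGlo luminescence.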
Abeta yeast res: qHTS for compounds that reverse cellular toxicity of Amyloid beta (A-beta) peptide in yeast: Primary Screen. yeast expressing A-beta42, growth rescue, OD600, 48 h; response scale: 0% DMSO, 100% iron-clioquinol control. Potency, µM (series often up to 46.1 µM), most hits filed as activators. actives 0.063% (n = 410,000). AID 1347071, 2019; also: nearly all actives have a fitted effect of over 55% in size
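Yeast A-beta toxicity model in growth medium with pinned compounds, 48 h at 30 C; growth read as absorbance at 600 nm. Normalized to FeCl3/clioquinol equimolar mix (positive) and DMSO (negative).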
FUS suppressor: qHTS for Suppressors of FUS Proteinopathy: Primary screen using FUS-linked yeast assay | S. cerevisiae FUS-expressing, growth rescue, OD600, 24 h | AID 1347120, 2019 | Potency, µM (titrated, usually from 76.6 µM), most hits filed as activators | actives 0.24% (n = 390,000);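 also: plate controls were DMSO vehicle for no effect and reference control for full effect; nearly all actives have a fitted effect of over 55% in size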
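Yeast FUS proteinopathy model; galactose-induced FUS (2%), starting OD 0.005. Cpds in dilution series, 24hr, 30C, 99% humidity. Abs 600 nm growth. Pos ctrl CP55940 (top 92uM final); neg ctrl DMSO.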
TDP43 rescue: qHTS of TDP-43 Inhibitors | Potency, µM (highest dose often 46.1 µM), inactives show top-dose growth rescue (activation), usual class: activators | AID 652104, 2013 | actives 1.8% (n = 410,000) | TDP-43 expressing yeast growth rescue, BacTiter-Glo, 24 h; also: % of control where 0% means no effect; nearly all actives have a fitted effect of over 50% in size
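Luminescence from BacTiter-Glo reports growth of TDP-43-expressing yeast after 24 hr at 30 deg C with compound. Cells were raffinose-pregrown to mid-log, then seeded in galactose medium at OD600=0.02.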
* hit, by the source's call; [ ] = remark or other dose. Most compounds without a hit are left out; they make up all but 2.2% or so of the library. Unless noted, calls follow the shape of the dose curve; as a rule, active = well fitted curve in the direction sought with a large enough effect; inconclusive = small, poorly fitted or top-dose-only effect, or another doubt; inactive = no such curve, though single readings can be large; an effect the other way counts as inactive or inconclusive. Potency is read from the fitted curve at half-maximal effect.

`O=C(NCc1cccnc1)c1nn(-c2ccccc2F)nc1CO` gave ERG Ets-DNA blk -7.5%, Abeta yeast res inactive, FUS suppressor inactive and TDP43 rescue -3.1%.
Screening Cn1c(=O)c2sccc2n2c(CCC(=O)N3CCN(c4ccc(F)cc4)CC3)nnc12 returned ERG Ets-DNA blk 7.9%.
For CCCS(=O)(=O)c1ncc(Cl)c(C(=O)N(Cc2ccccc2)Cc2ccco2)n1 the results were aSyn yeast inh 23.2%, ERG Ets-DNA blk 8.5%, Abeta yeast res inactive, FUS suppressor inactive and TDP43 rescue 15.8µM*.
For CC1CCCN(CC(=O)N2c3ccccc3Sc3ccccc32)C1 (configuration not stated) the results were aSyn yeast inh 10.9%, ERG Ets-DNA blk 8.2%, Mito fusion yeast -4.3%, Abeta yeast res 22.4µM*, FUS suppressor inactive and TDP43 rescue 0.8%.
Screening O=C(OC(c1ccccc1)c1nccc2ccccc12)c1cc([N+](=O)[O-])cc([N+](=O)[O-])c1 (configuration not stated) returned aSyn yeast inh 9.4%, ERG Ets-DNA blk -2.8%, Mito fusion yeast inconclusive, Abeta yeast res inactive and TDP43 rescue 6.31µM*.
Screening COc1ccc(OCCn2cc(C=O)c3ccccc32)cc1 returned aSyn yeast inh -8.4%, ERG Ets-DNA blk 8.1%, Mito fusion yeast 2.1%, Abeta yeast res inactive, FUS suppressor inactive and TDP43 rescue 10µM*.
Screening CCOc1ccc(NC2SC(=O)N(Cc3ccccc3)C2=O)cc1 (configuration not stated) returned ERG Ets-DNA blk 2.6%, Abeta yeast res inconclusive, FUS suppressor inactive and TDP43 rescue 12.6µM*.
`O=C(NCC1COc2ccccc2O1)c1ccc(NC(=O)C(Cl)Cl)cc1` (configuration not stated) gave FUS suppressor inactive.
For Cn1c(=O)c2nc(-c3ccccc3)c(-c3ccccc3)nc2n(C)c1=O the results were aSyn yeast inh -30.6%, ERG Ets-DNA blk -5.3%, Abeta yeast res inactive, FUS suppressor inactive and TDP43 rescue 31.6µM*.
Screening CCCCN(C)C(=O)c1cc2cc3ccc(OC)cc3nc2s1 returned aSyn yeast inh -24.6%, ERG Ets-DNA blk -5.3%, Mito fusion yeast -3.5%, Abeta yeast res inactive, FUS suppressor inactive and TDP43 rescue 17.8µM*.
`COc1ccc(O)c(C2=Nc3ccccc3N=C(c3ccccc3)C2)c1` gave aSyn yeast inh 5.9%, ERG Ets-DNA blk -1.7%, Mito fusion yeast 3.2%, Abeta yeast res inactive, FUS suppressor inactive and TDP43 rescue -5.7%.
For O=C(NC(=S)Nc1ccccc1N1CCCCC1)c1cccs1 the results were aSyn yeast inh -11.6%, ERG Ets-DNA blk -1.1%, Mito fusion yeast 2.5%, Abeta yeast res inactive, FUS suppressor inactive and TDP43 rescue inconclusive.
Screening O=C(NNC(=S)Nc1cccc(C(F)(F)F)c1)c1cccc(Cl)c1 returned aSyn yeast inh -7.3%, ERG Ets-DNA blk -0.7%, Mito fusion yeast 7.0%, Abeta yeast res inactive, FUS suppressor inactive and TDP43 rescue 8.91µM*.
For Cc1ccc(C)c(NC(=O)CSc2nc3nccnc3c(=O)n2CCc2c[nH]c3ccccc23)c1 the results were ERG Ets-DNA blk 6.8%, Abeta yeast res inactive, FUS suppressor inconclusive and TDP43 rescue 0.0%.
For CCC(=O)N1CCc2cc(S(=O)(=O)NCCC(=O)Nc3ccc(N(CC)CC)cc3C)ccc21 the results were ERG Ets-DNA blk -7.4%, Abeta yeast res inactive, FUS suppressor inactive and TDP43 rescue 7.7%.
`Oc1cccc(-n2nnnc2SCc2ccccc2F)c1` gave aSyn yeast inh -5.2%, ERG Ets-DNA blk -9.3%, Mito fusion yeast 3.5%, Abeta yeast res inactive, FUS suppressor inactive and TDP43 rescue 22.4µM*.
`O=C(c1ccc2nc(N3CCOCC3)sc2c1)N1CCN(C(=O)c2ccco2)CC1` gave aSyn yeast inh 3.6%, ERG Ets-DNA blk -5.4%, Mito fusion yeast -0.6%, Abeta yeast res inactive, FUS suppressor inactive and TDP43 rescue 22.6%.
`COC(=O)C1(C)CN(S(=O)(=O)c2ccc(C)cc2)c2cc(OC)ccc2C1=O` (configuration not stated) gave aSyn yeast inh 12.5%, ERG Ets-DNA blk 5.4%, Mito fusion yeast 14.1µM*, Abeta yeast res inactive and TDP43 rescue -9.7%.
Screening COc1ccc(N2C(=O)c3ccccc3NC2c2ccc(OC)c(COc3ccc(NC(C)=O)cc3)c2)cc1 (configuration not stated) returned aSyn yeast inh 13.1%.
CC(C)CC1OC(C)CC2=C1C(=O)OC(C)(C)O2 (configuration not stated) was read as aSyn yeast inh -22.4%, Abeta yeast res inactive, FUS suppressor inactive and TDP43 rescue inconclusive.
For CCOc1ccc(/C=N/NC(=S)NC2CC3C=CC2C3)cc1 (configuration not stated) the results were aSyn yeast inh -10.1%, ERG Ets-DNA blk 1.0%, Mito fusion yeast -9.8%, Abeta yeast res 7.94µM*, FUS suppressor inactive and TDP43 rescue 16.2%.
`Cc1cccc(NC(=O)c2ccc(-n3cnc4cccnc43)cc2)c1C` gave aSyn yeast inh -12.9%, ERG Ets-DNA blk -3.9%, Abeta yeast res inactive, FUS suppressor inactive and TDP43 rescue inconclusive.
For COc1cccc(NC(=O)CN(C)C(=O)c2cccc(S(=O)(=O)N3c4ccccc4CC3C)c2)c1 (configuration not stated) the results were aSyn yeast inh 3.5%, ERG Ets-DNA blk 4.9%, Mito fusion yeast 5.0%, Abeta yeast res inactive, FUS suppressor 22.4µM* and TDP43 rescue 20.2%.
Screening Cc1cccc(NCc2nc3ccccc3n2Cc2ccccc2)c1 returned aSyn yeast inh 0.0%, ERG Ets-DNA blk 2.0%, Mito fusion yeast 7.1%, Abeta yeast res inconclusive, FUS suppressor inactive and TDP43 rescue 15.8µM*.
`COCCCN1C(=O)[C@H](CC(=O)N2CCOCC2)[C@]2(C(=O)OC)CCCCC=C12` gave FUS suppressor inactive.
O=[N+]([O-])c1cnc2ccccc2c1Sc1ccccc1 was read as FUS suppressor inactive.
Screening CCC(=O)OC1=C(C(C)=O)N(Cc2ccccc2)S(=O)(=O)c2ccccc21 returned ERG Ets-DNA blk -1.0%, Abeta yeast res inactive, FUS suppressor inactive and TDP43 rescue inconclusive.
